± gives the standard deviation.

Holding throughout (experiment): peptide microarray binding signal (635 nm), min-max normalized on array (fraction of array maximum); higher = stronger binding
Experiment [1] deals with T1, HaloTag-ATRX ADD domain (163-292).
T1 chain: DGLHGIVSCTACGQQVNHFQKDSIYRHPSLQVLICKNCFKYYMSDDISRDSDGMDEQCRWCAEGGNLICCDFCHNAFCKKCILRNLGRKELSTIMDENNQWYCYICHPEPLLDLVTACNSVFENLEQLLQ
The method, boiled down:
(§1)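 Triplicate spots of histone 13-mer peptide–cellulose conjugates with a Cy3 tracer were printed on nitrocellulose and probed for 1 h at 4°C with biotin-labelled HaloTag reader fusions (10 nM to 1 μM) plus streptavidin-Alexa Fluor 647 or rabbit histone antibodies (1:10,000 to 1:2,000) plus anti-rabbit Alexa 647. An Axon GenePix 4000B read the 635 nm channel. Binding signal is the spot-triplicate mean intensity after min-max scaling within each library.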

Experiment [2] deals with HaloTag-ING2 PHD (mouse Ing2 200-280). The method, boiled down:
as §1

The target in experiment [3] is anti-H3K4me3 antibody ab8580. The procedure, abridged: as §1
The target in experiment [4] is anti-H3K9me3 antibody ab8898. The method, boiled down:
as §1

Setting [5] is: peptide region: H3 30-42, peptide modifications: H3K36me1, binder concentration: 1:2,000 dilution.
Where [6] appears, read: peptide region: H3 30-42, peptide modifications: H3K36me1, binder concentration: 1:10,000 dilution.
Setting [7] is: peptide region: H3 30-42, peptide modifications: H3K36ac H3K37ac, binder concentration: 1:2,000 dilution.
[8] abbreviates: peptide region: H3 30-42, peptide modifications: H3K36ac H3K37ac, binder concentration: 1:10,000 dilution.
[9] abbreviates: peptide region: H3 20-32, peptide modifications: H3R26me2s H3K27me3, binder concentration: 1:2,000 dilution.
The mark [10] stands for this setting: peptide region: H3 20-32, peptide modifications: H3R26me2s H3K27me3, binder concentration: 1:10,000 dilution.
The mark [11] stands for this setting: peptide region: H3 30-42, peptide modifications: H3K36ac, binder concentration: 1:2,000 dilution.
Where [12] appears, read: peptide region: H3 30-42, peptide modifications: H3K36ac, binder concentration: 1:10,000 dilution.
Setting [13] is: peptide region: H3 20-32, peptide modifications: H3R26me2a H3K27me2, binder concentration: 1:2,000 dilution.
The mark [14] stands for this setting: peptide region: H3 20-32, peptide modifications: H3R26me2a H3K27me2, binder concentration: 1:10,000 dilution.

On to PATGGVKKPHRYR [H3 30-42 P A T G G V Kme K P H R Y R], for which the “peptide microarray binding signal” value in experiment [1] (peptide region: H3 30-42, peptide modifications: H3K36me1, binder concentration: 50 nM) was 0.0102 ± 0.00043; in experiment [1] (peptide region: H3 30-42, peptide modifications: H3K36me1, binder concentration: 500 nM) it was 0.015 ± 0.0004; in experiment [2] (peptide region: H3 30-42, peptide modifications: H3K36me1, binder concentration: 10 nM), 0.0184 ± 0.00087; in experiment [2] (peptide region: H3 30-42, peptide modifications: H3K36me1, binder concentration: 100 nM) it was 0.0275 ± 0.0015; in experiment [3] (setting [5]), 0.00478 ± 0.00043; in experiment [3] (setting [6]), 0.00474 ± 0.00045. Besides, the “peptide microarray binding signal” value in experiment [4] (setting [5]) stood at 0.00237 ± 7.4e-05; in experiment [4] (setting [6]), 0.00277 ± 4.8e-05.
For PATGGVKKPHRYR [H3 30-42 P A T G G V Kac Kac P H R Y R], the “peptide microarray binding signal” value in experiment [1] (peptide region: H3 30-42, peptide modifications: H3K36ac H3K37ac, binder concentration: 50 nM) is 0.00357 ± 6.3e-05; in experiment [1] (peptide region: H3 30-42, peptide modifications: H3K36ac H3K37ac, binder concentration: 500 nM), 0.00462 ± 8.3e-05; in experiment [2] (peptide region: H3 30-42, peptide modifications: H3K36ac H3K37ac, binder concentration: 10 nM) it was 0.00489 ± 0.00017; in experiment [2] (peptide region: H3 30-42, peptide modifications: H3K36ac H3K37ac, binder concentration: 100 nM) it was 0.00539 ± 0.00019; in experiment [3] (setting [7]), 0.00264 ± 0.00042; in experiment [3] (setting [8]) it was 0.003024 ± 2.6e-05. The “peptide microarray binding signal” value in experiment [4] (setting [7]) amounted to 0.00427 ± 0.00042; in experiment [4] (setting [8]) it was 0.00271 ± 0.00018.
Consider LATKAARKSAPAT [H3 20-32 L A T K A A Rme2s Kme3 S A P A T], for which the “peptide microarray binding signal” value in experiment [1] (peptide region: H3 20-32, peptide modifications: H3R26me2s H3K27me3, binder concentration: 50 nM) stood at 0.00342 ± 5.6e-05; in experiment [1] (peptide region: H3 20-32, peptide modifications: H3R26me2s H3K27me3, binder concentration: 500 nM), 0.003095 ± 2.4e-05; in experiment [2] (peptide region: H3 20-32, peptide modifications: H3R26me2s H3K27me3, binder concentration: 10 nM), 0.00889 ± 0.00023; in experiment [2] (peptide region: H3 20-32, peptide modifications: H3R26me2s H3K27me3, binder concentration: 100 nM) it was 0.00808 ± 0.00038; in experiment [3] (setting [9]) it was 0.0443 ± 0.0026; in experiment [3] (setting [10]), 0.0353 ± 0.0044. The “peptide microarray binding signal” value is 0.082 ± 0.006 in experiment [4] (setting [9]) and 0.0554 ± 0.0085 in experiment [4] (setting [10]).
Consider PATGGVKKPHRYR [H3 30-42 P A T G G V Kac K P H R Y R], for which the “peptide microarray binding signal” value in experiment [1] (peptide region: H3 30-42, peptide modifications: H3K36ac, binder concentration: 50 nM) is 0.0068 ± 0.00033; in experiment [1] (peptide region: H3 30-42, peptide modifications: H3K36ac, binder concentration: 500 nM), 0.0116 ± 0.0019; in experiment [2] (peptide region: H3 30-42, peptide modifications: H3K36ac, binder concentration: 10 nM) it was 0.0378 ± 0.0029; in experiment [2] (peptide region: H3 30-42, peptide modifications: H3K36ac, binder concentration: 100 nM), 0.0552 ± 0.0035; in experiment [3] (setting [11]) it was 0.0364 ± 0.0021; in experiment [3] (setting [12]), 0.0246 ± 0.0028. Moreover, the entries for the “peptide microarray binding signal” value in experiment [4] (setting [11]) and in experiment [4] (setting [12]) were 0.025 ± 0.0016 and 0.00963 ± 0.00018, respectively.
With LATKAARKSAPAT [H3 20-32 L A T K A A Rme2a Kme2 S A P A T], the “peptide microarray binding signal” value in experiment [1] (peptide region: H3 20-32, peptide modifications: H3R26me2a H3K27me2, binder concentration: 50 nM) was determined as 0.004984 ± 4.8e-05; in experiment [1] (peptide region: H3 20-32, peptide modifications: H3R26me2a H3K27me2, binder concentration: 500 nM) it was 0.00857 ± 0.00072; in experiment [2] (peptide region: H3 20-32, peptide modifications: H3R26me2a H3K27me2, binder concentration: 10 nM) it was 0.0166 ± 0.00092; in experiment [2] (peptide region: H3 20-32, peptide modifications: H3R26me2a H3K27me2, binder concentration: 100 nM) it was 0.0255 ± 0.00049; in experiment [3] (setting [13]), 0.0097 ± 0.0011; in experiment [3] (setting [14]), 0.0118 ± 0.00089. Also, the entries for the “peptide microarray binding signal” value in experiment [4] (setting [13]) and in experiment [4] (setting [14]) were 0.0051 ± 0.00036 and 0.00363 ± 7.8e-05, respectively.
